Assay outcomes (PubChem BioAssay)
In the library only some 6.9% were active in any assay of this set; here they are far more common.
HP1b chromo inh – inhibitors of HP1-beta chromodomain binding to methylated histone tails. P83916. AlphaScreen HP1-beta / biotin-H3K9me3 peptide binding. Potency, µM (titrated, usually from 114 µM), inactives show at the highest dose activity change, negative = inhibition, most hits filed as inhibitors. 390,000 compounds, 0.56% hits. AID 540317; also: nearly all actives have a fitted effect of over 70% in size
Target sequence (P83916 whole entry, looked up): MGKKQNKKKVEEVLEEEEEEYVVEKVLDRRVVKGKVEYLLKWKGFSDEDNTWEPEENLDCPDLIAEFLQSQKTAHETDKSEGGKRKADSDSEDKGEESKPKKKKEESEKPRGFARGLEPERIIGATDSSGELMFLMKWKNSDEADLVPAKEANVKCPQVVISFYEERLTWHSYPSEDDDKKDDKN
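AlphaScreen: HP1-beta (50 nM) preformed 30 min with biotin-H3(1-18)K9me3 peptide (50 nM) in PBS pH 7.4, 0.01% Tween-20. Compound added for 30 min at RT, then streptavidin donor/nickel chelate acceptor beads (10 ug/mL) for 30 min.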
JMJD2A Tudor – blocks the human JMJD2A Tudor domain. 390,000 compounds, 4.4% hits. AID 504339. AlphaScreen JMJD2A-Tudor / H3K4me3 peptide binding. Potency, µM (highest dose often 114 µM), without a hit: at the highest dose activity change, negative = inhibition, actives largely listed as inhibitors; also: % is scaled to controls: 0 for no effect and ±100 for the full control effect; nearly all actives have a fitted effect of over 50% in size
L3MBTL1 block – blocks human L3MBTL1. AlphaScreen L3MBTL1–H3K9me1 peptide binding. Potency, µM (doses to about 57.1 µM), for the others: at the highest dose activity, negative = inhibition, actives largely listed as inhibitors. 230,000 compounds, 0.66% hits. AID 485360. Q9Y468; also: % is scaled to controls: 0 for no effect and ±100 for the full control effect; nearly all actives have a fitted effect of over 60% in size
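L3MBTL1 50 nM + b-AHA-H3(1-15)K9me1 75 nM, 30 min RT; compound added, 30 min RT; streptavidin donor/Ni-chelate acceptor beads 10 ug/mL each final, 30 min RT dark; AlphaScreen read.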
PLK1 PBD inh – PLK1 (human) polo-box domain binding inhibition; P53350; Plk1 PBD binding of FITC phosphopeptide, fluorescence polarization; Potency, µM, inactives show max response, negative = inhibition, most hits filed as inhibitors; 360,000 compounds, 2.8% hits; AID 720504; also: series mostly up to about 57 µM; % is scaled to controls: 0 for no effect and ±100 for the full control effect; nearly all actives have a fitted effect of over 65% in size
BAZ2B inh – inhibitors of human BAZ2B bromodomain; Q9UIF8; AlphaScreen BAZ2B-H3K14Ac peptide displacement; 360,000 compounds, 4.4% hits; Potency, µM (top dose mostly 114 µM), for the others: at the highest dose activity change, negative = inhibition, usual class: inhibitors; AID 504333; also: % is scaled to controls: 0 for no effect and ±100 for the full control effect; nearly all actives have a fitted effect of over 60% in size
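Complex of BAZ2B and biotin-H3K14Ac (50 nM apiece) forms over 30 min at RT, then faces library compounds up to 110 uM for another 30 min; AlphaScreen beads added, 20 min dark incubation, luminescence read.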
VDR inh – blocks the human vitamin D receptor; 400,000 compounds, 0.93% hits; P11473; Potency, µM, inactives show max response, negative = inhibition, usual class: inhibitors; VDR-SRC2-3 peptide fluorescence polarization, 2 h; also: % is scaled to controls: 0 for no effect and ±100 for the full control effect
Target sequence (P11473 whole entry, looked up): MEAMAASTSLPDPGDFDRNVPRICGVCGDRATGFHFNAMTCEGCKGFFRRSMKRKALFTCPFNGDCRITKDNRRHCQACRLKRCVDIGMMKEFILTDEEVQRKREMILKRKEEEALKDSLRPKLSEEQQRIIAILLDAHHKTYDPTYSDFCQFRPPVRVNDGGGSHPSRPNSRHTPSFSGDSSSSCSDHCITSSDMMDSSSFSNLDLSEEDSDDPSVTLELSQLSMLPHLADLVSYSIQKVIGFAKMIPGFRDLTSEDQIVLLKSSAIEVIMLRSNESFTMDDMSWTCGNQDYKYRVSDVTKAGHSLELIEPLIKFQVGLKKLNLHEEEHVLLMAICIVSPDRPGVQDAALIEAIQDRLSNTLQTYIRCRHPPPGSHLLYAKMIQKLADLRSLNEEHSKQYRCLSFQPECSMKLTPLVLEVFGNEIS
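FP read-out; VDR + SRC2-3 coactivator peptide; 23 nl compound by pintool; 2 h RT incubation; reagents held at 4 deg C, protected from light.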
Active calls of the source: *; ? = inconclusive; nt = no result shown; ! = a repeat was not active; [ ] = remark or other dose. Calls follow the shape of the dose curve; as a rule, active = well fitted curve in the direction sought with a large enough effect; inconclusive = small, poorly fitted or top-dose-only effect, or another doubt; inactive = no such curve, though single readings can be large; an effect the other way counts as inactive or inconclusive. Potency is read from the fitted curve at half-maximal effect.

SMILES | HP1b chromo inh | JMJD2A Tudor | L3MBTL1 block | PLK1 PBD inh | BAZ2B inh | VDR inh
O=C(O)c1ccc(N/N=C/c2cc3ccccc3nc2Cl)cc1 | 12%[57 µM] | -11% | nt | -7% | -30% | ?
COc1ccc(CN2C(=O)C(CC(=O)NC3CCCC3)CC(C(=O)N3CCOCC3)=C2C)cc1 (centres undefined) | nt | nt | nt | -13% | nt | nt
COc1ccc(C2CC(c3cccs3)=NN2C(=S)Nc2ccccc2)cc1OC (centres undefined) | -5% | ? | -8% | -5% | -31% | -8%
Cn1c(-c2sc3cc(C(F)(F)F)cnc3c2-c2cccnc2)n[nH]c1=S | -13% | -27%[11.4 µM] | nt | 24µM* | -9% | -13%
Fc1ccc(-n2c(CN3CCCCC3)n[nH]c2=S)cc1 | 41% | ? | -5% | ? | -11% | 10%
Cc1cc(C)c2sc(NNC(=O)c3ccc(S(=O)(=O)N4CCc5ccccc5C4)cc3)nc2c1 | 5% | 3.5µM* | ? | -11% | 5.6µM* | 4%
Cc1nc(S(=O)(=O)NC2CCCCC2)c(C#N)c(C)c1Cl | -13% | -2%[11.4 µM] | 11% | ? | -24% | ?
COc1ccc(CN(C)CC(=O)Nc2ccc(SC(F)F)cc2)cc1OC | 6% | ? | nt | 27µM* | -11% | -19%
O=C(c1ccc(S(=O)(=O)Cc2cc(F)ccc2F)c([N+](=O)[O-])c1)N1CCCC1 | 47% | -2% | nt | 11µM* | -16% | ?
CCN1C(=O)/C(=C2\SC(=S)N(CC3CCCO3)C2=O)c2ccccc21 (centres undefined) | nt | nt | nt | nt | 10µM* | nt
Cc1ccc(C(=O)N/C(=C/c2ccccc2)C(=O)NCC2CCCO2)cc1 (centres undefined) | 51% | -5% | nt | -10% | 5% | 13%
CC1=CC(=O)C2=C(C)CC[C@H]3[C@H](C)C(=O)O[C@@H]3C12 (some centres undefined) | nt | nt | nt | nt | nt | 4%
Cc1cc(Cl)ccc1C(=O)C1CCCN(C(=O)c2cccc(N3CCCC3=O)c2)C1 (centres undefined) | 4% | ? | nt | 24µM* | -4% | ?
O=C(OCC#CCSc1nnc(-c2cccc3ccccc23)o1)c1ccco1 | 54% | 7% | ? | -12% | 79µM*! | 24%
COc1cccc(N2CCN(C(=O)Cn3c(-c4cccs4)cc4ccccc43)CC2)c1 | 26% | -28% | nt | nt | -26% | 7%
COc1ccc(/C=c2\s/c(=C/C(=O)c3ccc(C)cc3)[nH]c2=O)cc1OC | 40% | 2% | -3% | 40% | 5% | 4%
Cc1cccc(C)c1OCC1CNC(=O)O1 (centres undefined) | 14% | ? | 2% | 27µM* | -3% | -13%
C=CCn1c(SCC(=O)c2ccc(O)c(O)c2)nnc1-c1ccc(C)cc1 | 13% | ? | -12% | -2% | ? | 0%
Cc1nc2cnc(N(C)C)nc2n(CCc2ccccc2)c1=O | nt | nt | nt | nt | nt | -10%
CC1CCC(N2CCN(C(=O)c3ccccc3F)CC2)CC1 (centres undefined) | ? | 28µM* | -6% | -3% | 79µM* | 9%
c1ccc(N2CCN(c3nc4cc5c(cc4s3)OCO5)CC2)cc1 | -22% | -10%[57.1 µM] | 3% | 27µM* | 2% | ?
COc1ccc(NC(=O)c2ccc(Cn3cc(Cl)cn3)cc2)cc1 | 41% | -6% | 38% | -17% | 5% | -1%
COc1ccc(CCNCC(O)COc2ccc(OC)cc2C(C)(C)C)cc1 (centres undefined) | ? | 3.5µM* | nt | -1% | 71µM* | -15%
CSc1nc(C(=O)N2CCc3c([nH]c4ccccc34)C2c2ccccn2)cs1 (centres undefined) | -19% | 50µM* | -24% | 1% | 32µM* | 1%
O=C(CNCc1ccccn1)N1CCc2ccccc2C1 | 9% | ? | nt | -10% | 4µM* | 6%
SMILES | HP1b chromo inh | JMJD2A Tudor | L3MBTL1 block | PLK1 PBD inh | BAZ2B inh | VDR inh
C=CCOc1ccc(CN(C)CC(=O)Nc2ccc3c(c2)CCC3)cc1 | -20% | 14µM* | 19% | 1% | 50µM* | -6%
O=C(CSc1nnc(-c2ccncc2)o1)Nc1nncs1 | 18% | 32µM* | nt | -3% | -22% | 6%
CC(C)(C)c1ccc(-c2nc(C#N)c(NCCCn3ccnc3)o2)cc1 | ? | ? | -14% | -2% | 35µM* | -11%
COc1cc(/C=N/n2c(COc3ccccc3)n[nH]c2=S)cc(OC)c1OC(C)=O | 4% | ? | nt | ? | -3% | -28%
O=[N+]([O-])c1ccccc1/C=N/Nc1nc(N2CCCC2)nc(N2CCCC2)n1 | 7% | -33% | 4% | -4% | -38% | -13%
Cc1cccc(N2CCN(C(=O)C3CCN(c4ncnc5c4nc4n5CCCCC4)CC3)CC2C)c1 (centres undefined) | 7% | -30% | nt | 3% | 35µM* | 13%
CC(C)c1nnc(NC(=O)c2ccc3c(c2)OCO3)s1 | 20% | 9% | 4% | -6% | -18% | 1%
Cc1ccc(S(=O)(=O)Nc2cccc(-c3ccc(N4CCCCCC4)nn3)c2)c(C)c1 | 1% | ? | nt | 27µM* | -12% | ?
O=C(Nc1ccccn1)c1cccc(S(=O)(=O)N2CCCC2)c1 | 36% | 2% | nt | -4% | -9% | -14%
Nc1nnnn1/N=C/c1ccccc1OCc1ccc(Cl)cc1 | 24% | -9% | -5% | -7% | -1% | 16%
Cc1ccc(CC(=O)NCCCc2ccccc2)cc1 | 14% | 14% | nt | -9% | 1% | 12%
COc1cc(OC)c(NC(=O)NC(C)c2c(-n3cccc3)sc(C)c2C)cc1Cl (centres undefined) | ? | -32% | nt | nt | -18% | -16%
CCCCn1c(SCC(=O)c2ccc(OCC)cc2)nc2cc(S(N)(=O)=O)ccc21 | 0% | ? | nt | -19% | 0% | -2%
COCOc1ccc(OC)cc1C(=O)/C=C/c1ccc(OC)c(Br)c1 | nt | nt | nt | nt | nt | 40µM*
Cc1[nH]c2ccccc2c1CN1CCC(Cc2ccccc2)CC1 | ? | 0.79µM* | 1% | -9% | 45µM* | -11%
CCCCC(CC)CN=C(N)NC(N)=NCCCCCCN=C(N)NC(N)=NCC(CC)CCCC (centres undefined) | 33% | 79µM* | 8% | ? | 3% | 5%
CC1(C)Cc2[nH]c(=S)c(C#N)cc2CO1 | -19% | 6.3µM* | 5% | 17µM* | 25µM* | ?
COc1ccc(-c2nc(C#N)c(N3CCC(C)CC3)o2)cc1 | -21% | ? | nt | -12% | 5µM* | 6%
